This passage reports growth results from PubChem BioAssay (NCI).

This is part of a sample that, as a whole, favours compounds with a hit. Of some 83,000 tested, about 20% had one in any assay.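 Single-concentration screen, 48 h exposure, 96-well plates. Endpoint: percent growth. Below 10 = active.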 Unmarked numbers belong to inactive results. Active and inactive are the calls of the source.

Test systems include NCI-H23 lung; NCI-H226 lung; NCI-H322M lung; HOP-62 NSCLC; NCI-H460 lung; HOP-92 NSCLC; NCI-H522 lung; A549/ATCC NSCLC; 786-0 renal; COLO 205 colon; DU-145 prostate; K-562 leukemia; MALME-3M melanoma; MDA-MB-231 breast; RXF 393 renal; SF-268 CNS; SF-295 CNS; SF-539 CNS; UACC-257 melanoma; M14 melanoma.
Test in all cases: NCI-60 one-dose screen, 48 h (100 = growth as untreated, 0 = no growth, -100 = all killed)
Holding throughout (conditions): 10 µM unless noted

As to `COCCNC(=O)Nc1ccc2nc(-c3cccs3)c(-c3cccs3)nc2c1`, the growth in the assay on NCI-H23 lung is 90%; in the assay with NCI-H226 lung, 92.8%; in the assay on NCI-H322M lung, 98.6%; in the assay with HOP-62 NSCLC, 101%; in the assay on NCI-H460 lung, 88.7%; in the assay with HOP-92 NSCLC it was 80.8%. Moreover, the growth with NCI-H522 lung is 76.6%; with A549/ATCC NSCLC it was 87.5%; in the assay on 786-0 renal it was 96.9%; in the assay with COLO 205 colon, 107%; in the assay with DU-145 prostate, 96.2%; in the assay with K-562 leukemia it was 83.3%. Further, the growth with MALME-3M melanoma is 94.8%; with MDA-MB-231 breast it was 92.3%; in the assay on RXF 393 renal, 82.5%; in the assay on SF-268 CNS, 102%; in the assay on SF-295 CNS it was 78.6%; in the assay with SF-539 CNS, 85.6%. Besides, the growth in the assay with UACC-257 melanoma and in the assay with M14 melanoma was 103% throughout.
Turning to `CC(C)=CC(=O)OCC(=O)O[C@@H]1C[C@]2(C(C)C)O[C@@]1(C)[C@@H]1CC[C@@H](C)[C@H]1[C@@H]2OC(=O)/C=C/c1ccccc1`, the growth is 76% with NCI-H23 lung; 55.5% in the assay with NCI-H226 lung; 90.7% with NCI-H322M lung; 96.7% with HOP-62 NSCLC; 93.5% with NCI-H460 lung; 61% with HOP-92 NSCLC. In addition, the growth in the assay on NCI-H522 lung is 70.4%; in the assay on A549/ATCC NSCLC, 83.4%; in the assay with 786-0 renal it was 66%; with COLO 205 colon it was 106%; in the assay on DU-145 prostate, 96.8%; in the assay with K-562 leukemia it was 60.7%. For the same molecule, the growth in the assay with MALME-3M melanoma was 99.8%; in the assay with MDA-MB-231 breast, 90.9%; in the assay with RXF 393 renal it was 1.65% (active); with SF-268 CNS it was 62.3%; in the assay with SF-295 CNS it was 95.4%; with SF-539 CNS, 104%. In addition, the growth in the assay with UACC-257 melanoma was 86.8%; with M14 melanoma, 88.1%.
`CSc1nc(N)c(NS(=O)(=O)c2ccc(C(C)=O)cc2)c(=O)[nH]1`: the growth was 95.5% in the assay on NCI-H23 lung; 103% in the assay on NCI-H226 lung; 100% in the assay with NCI-H322M lung; 105% in the assay on HOP-62 NSCLC; 103% with NCI-H460 lung; 103% in the assay on HOP-92 NSCLC. The growth is 99.6% in the assay on NCI-H522 lung; 102% with A549/ATCC NSCLC; 78.9% with 786-0 renal; 98.6% with COLO 205 colon; 110% in the assay with DU-145 prostate; 96% with K-562 leukemia. In addition, the growth in the assay with MALME-3M melanoma was 100%; with MDA-MB-231 breast it was 104%; in the assay with RXF 393 renal it was 96.9%; in the assay on SF-268 CNS, 99.9%; in the assay on SF-295 CNS it was 97.3%; in the assay on SF-539 CNS it was 112%. In addition, the growth in the assay with UACC-257 melanoma is 105%; in the assay on M14 melanoma, 89.3%.
Consider `O=C(NCCNc1nccc(Nc2ccc(S(=O)(=O)Nc3ccccn3)cc2)n1)c1cccc([N+](=O)[O-])c1`, for which the growth was 97.4% in the assay on NCI-H23 lung; 98.7% in the assay with NCI-H226 lung; 106% in the assay with NCI-H322M lung; 99.2% in the assay with HOP-62 NSCLC; 104% in the assay with NCI-H460 lung; 102% in the assay on HOP-92 NSCLC. Further, the growth in the assay with NCI-H522 lung is 82%; in the assay with A549/ATCC NSCLC, 94.8%; with 786-0 renal, 98%; in the assay with COLO 205 colon, 110%; in the assay with DU-145 prostate it was 109%; with K-562 leukemia, 92.9%. Further, the growth is 108% in the assay on MALME-3M melanoma; 118% with MDA-MB-231 breast; 108% in the assay on RXF 393 renal; 104% with SF-268 CNS; 103% with SF-295 CNS; 102% with SF-539 CNS. In addition, the growth in the assay with UACC-257 melanoma was 95.3%; with M14 melanoma, 101%.
As for `O=c1scc(-c2ccc(C(F)(F)F)cc2)s1`, the growth in the assay on NCI-H23 lung was 89%; in the assay on NCI-H226 lung it was 91%; with NCI-H322M lung it was 90.5%; in the assay with HOP-62 NSCLC, 92.3%; in the assay on NCI-H460 lung, 102%; with HOP-92 NSCLC, 81%. Further, the growth is 67.5% in the assay on NCI-H522 lung; 79.1% in the assay on A549/ATCC NSCLC; 90.3% in the assay on 786-0 renal; 131% in the assay with COLO 205 colon; 110% in the assay with DU-145 prostate; 99.9% with K-562 leukemia. For the same molecule, the growth is 115% in the assay on MALME-3M melanoma; 104% in the assay on MDA-MB-231 breast; 87.4% in the assay with RXF 393 renal; 100% in the assay on SF-268 CNS; 85.6% in the assay with SF-295 CNS; 111% in the assay with SF-539 CNS. In addition, the growth in the assay with UACC-257 melanoma is 82.9%; with M14 melanoma it was 104%.
Consider `CCOC(=O)c1ccc2c(c1)nc(-c1ccccc1)n2C1CCCCC1`, for which the growth with NCI-H23 lung is 90.3%; in the assay on NCI-H226 lung, 120%; in the assay on NCI-H322M lung, 83.1%; in the assay with HOP-62 NSCLC, 65%; with NCI-H460 lung it was 107%; in the assay with HOP-92 NSCLC, 91.7%. For the same molecule, the growth was 73.6% in the assay on NCI-H522 lung; 68.3% in the assay on A549/ATCC NSCLC; 88.5% with 786-0 renal; 76.3% in the assay on COLO 205 colon; 105% in the assay on DU-145 prostate; 73.1% in the assay on K-562 leukemia. Besides, the growth with MALME-3M melanoma was 112%; in the assay with MDA-MB-231 breast it was 102%; with RXF 393 renal, 112%; in the assay on SF-268 CNS, 108%; with SF-295 CNS, 94.4%; in the assay on SF-539 CNS, 104%. Moreover, the growth in the assay with UACC-257 melanoma is 78.2%; in the assay on M14 melanoma it was 88.3%.
Regarding `O=C1/C(=C/c2ccccc2O)CC/C1=C\c1ccccc1O`, the growth in the assay on NCI-H23 lung was 59.8%; in the assay on NCI-H226 lung it was 82.9%; in the assay with NCI-H322M lung it was 96.4%; with HOP-62 NSCLC it was 94%; in the assay on NCI-H460 lung it was 68.9%; in the assay with HOP-92 NSCLC it was 20%. Besides, the growth in the assay with NCI-H522 lung is 56%; in the assay with A549/ATCC NSCLC it was 93.8%; with 786-0 renal, 54.3%; with COLO 205 colon, 107%; in the assay on DU-145 prostate, 46.1%; in the assay on K-562 leukemia, 7.41% (active). Further, the growth is 80.4% in the assay with MALME-3M melanoma; 44.3% in the assay with MDA-MB-231 breast; 67.5% in the assay on RXF 393 renal; 71.3% in the assay on SF-268 CNS; 98.6% in the assay on SF-295 CNS; 82.3% with SF-539 CNS. The growth in the assay on UACC-257 melanoma was 86.3%; in the assay on M14 melanoma it was 61.3%.
Take `O=C(NCc1ccc(Cl)cc1Cl)C1CCC(=O)N1c1cccs1` (stereo not given): the growth in the assay with NCI-H23 lung was 91%; in the assay on NCI-H226 lung it was 103%; in the assay with NCI-H322M lung, 104%; with HOP-62 NSCLC it was 92.9%; in the assay with NCI-H460 lung, 104%; in the assay on HOP-92 NSCLC, 103%. Besides, the growth in the assay with NCI-H522 lung is 76.8%; in the assay on A549/ATCC NSCLC, 86.3%; in the assay on 786-0 renal it was 94%; with COLO 205 colon, 96.8%; in the assay with DU-145 prostate, 108%; in the assay with K-562 leukemia it was 108%. In addition, the growth is 96.3% with MALME-3M melanoma; 96.5% in the assay on MDA-MB-231 breast; 109% with RXF 393 renal; 100% in the assay on SF-268 CNS; 90.8% in the assay with SF-295 CNS; 93.6% with SF-539 CNS. For the same molecule, the growth in the assay on UACC-257 melanoma was 90.8%; in the assay with M14 melanoma, 104%.
